40 compounds from PubChem BioAssay AID1611 (NINDS Approved Drug Screening Program, 2009) can be followed below.

“And” between values parts separate entries of the source, which are not always exact repeats. Equal entries are not always repeated.

The test in a line: inducers of human heat shock response, cell-based, HSE luciferase (AID 1611). Conditions: human cells, HSE-luciferase heat shock reporter; stronger effect = higher value.
Consider `NC(=O)c1cnccn1`, for which the fold change is 1.78.
Turning to `NC[C@@H]1O[C@H](O[C@@H]2[C@@H](CO)OC(O[C@@H]3[C@@H](O)[C@H](N)C[C@H](N)[C@H]3OC3O[C@H](CN)[C@@H](O)[C@H](O)[C@H]3N)[C@@H]2O)[C@H](N)[C@@H](O)[C@@H]1O` (stereo not given in full), the fold change was found to be 0.96.
For the compound `CC[C@H]1OC(=O)[C@H](C)[C@@H](O[C@H]2C[C@@](C)(OC)[C@@H](O)[C@H](C)O2)[C@H](C)[C@@H](O[C@@H]2O[C@H](C)C[C@H](N(C)C)[C@H]2O)[C@](C)(O)C[C@@H](C)CN(C)[C@H](C)[C@@H](O)[C@]1(C)O`, the fold change came out at 293.
The same measure for `C1CNCCN1`: 1.04; for `Cc1ccc(C)c(OCCCC(C)(C)C(=O)O)c1`: 0.57; for `CN1CCC[C@@H]1CCO[C@](C)(c1ccccc1)c1ccc(Cl)cc1`: 0.87.
As for `NCCCCCCNS(=O)(=O)c1cccc2c(Cl)cccc12`, the fold change was 1.18 and 0.78.
Under `C#C[C@]1(OC(C)=O)CCC2C3CCC4=CC(=O)CC[C@@H]4C3CC[C@@]21C` (stereo not given in full) stands 0.92; under `O=C(O)c1cn(C2CC2)c2cc(N3CCNCC3)c(F)cc2c1=O`, 1.5.
The same measure for `CC(=O)[C@@]1(O)CCC2C3C[C@H](C)C4=CC(=O)C=CC4(C)[C@@]3(F)[C@@H](O)C[C@@]21C` (stereo not given in full): 1.43; for `O=C(O)CCCCC1SCC2NC(=O)NC21` (stereo not given): 2.49.
The same measure for `CC(C)=CCC/C(C)=C/CO`: 3.1.
With `COC(=O)[C@H]1[C@H]2C[C@@H]3c4[nH]c5cc(OC)ccc5c4CCN3C[C@H]2C[C@@H](OC(=O)c2cc(OC)c(OC)c(OC)c2)[C@@H]1OC`, the fold change worked out at 0.6.
The same measure for `CN(C)CCOC(c1ccccc1)c1ccccc1` (tested in a mixture with another compound): 0.8; for `CC(COc1ccccc1)NC(C)[C@H](O)c1ccc(O)cc1` (stereo not given in full): 5.01; for `Cc1cc(C)nc(NS(=O)(=O)c2ccc(N)cc2)n1`: 1.02.
Regarding `Cc1ccc(C(=O)C(C)CN2CCCCC2)cc1` (stereo not given), the fold change came out at 0.93.
On to `CCCN(CCC)S(=O)(=O)c1ccc(C(=O)O)cc1`, for which the fold change came to 0.78.
The same measure for `Nc1c(Br)cc(Br)cc1CNC1CCC(O)CC1` (stereo not given): 1.19.
The same measure for `CCCn1c(=O)c2[nH]c(C3CCCC3)nc2n(CCC)c1=O`: 0.74; for `Oc1ccc(Cl)c2cccnc12`: 1.15.
Under `c1coc(CNc2ncnc3nc[nH]c23)c1` stands 1.22.
Take `CC(C)(Oc1ccc(CCNC(=O)c2ccc(Cl)cc2)cc1)C(=O)O`: the fold change is 1.4.
For the compound `CN1CCc2cccc3c2C1Cc1ccc(O)c(O)c1-3` (stereo not given), the fold change was 0.71.
The same measure for `CN1CCN(C(c2ccccc2)c2ccc(Cl)cc2)CC1` (stereo not given): 1.12; for `CCN(CC)CC(=O)Nc1c(C)cccc1C`: 0.78; for `CC(=O)Oc1cccc(O)c1`: 0.84.
As to `CC(C)(C)NC[C@@H](O)COc1nsnc1N1CCOCC1`, the fold change is 0.87.
With `CC1=CC(=O)c2ccccc2C1=O`, the fold change worked out at 0.86.
Under `O=C1c2ccc(O)c(O)c2C(=O)c2c(O)ccc(O)c21` stands 0.67.
The same measure for `CC(CN1c2ccccc2Sc2ccccc21)N(C)C` (stereo not given): 0.91; for `COC1=C2C[C@@H](C)C[C@H](OC)[C@H](O)[C@@H](C)/C=C(\C)[C@@H](OC(N)=O)[C@H](OC)/C=C\C=C(/C)C(=O)NC(=CC1=O)C2=O`: 1.05; for `CCN(CC)CCOc1ccc2c(c1)C(=O)c1cc(OCCN(CC)CC)ccc1-2`: 0.93.
The same measure for `Cn1nnnc1SCC1=C(C(=O)O)N2C(=O)C(NC(=O)C(O)c3ccccc3)C2SC1` (stereo not given): 1.15; for `CN(C)C(=O)Oc1ccc[n+](C)c1`: 1.31; for `CO/N=C(\C(=O)NC1C(=O)N2C(C(=O)O)=C(CSc3nc(=O)c(O)nn3C)CS[C@H]12)c1csc(N)n1` (stereo not given in full): 0.94.
Regarding `CC(=O)OCC1=C(C(=O)O)N2C(=O)[C@@H](NC(=O)Cc3cccs3)[C@H]2SC1`, the fold change was 1.09.
Regarding `CO[C@]12C[C@@H](COC(=O)c3cncc(Br)c3)CN(C)[C@@H]1Cc1cn(C)c3cccc2c13`, the fold change stood at 0.91.
For `NC(N)=O`, the fold change amounted to 1.06.
Consider `NC(N)=N/N=C\c1c(Cl)cccc1Cl`, for which the fold change is 0.39.
